Nrf2 block = Nrf2 pathway inhibition; A549 ARE-Fluc reporter, luciferase luminescence, 18-24 h; Potency, µM (titrated, usually from 46 µM), for inactives: at the top dose activity change, negative = inhibition, usual class: inhibitors; actives 2.1% (n = 360,000); AID 504444; note: % is set by controls: 0 for no effect and ±100 for the full control effect; nearly all actives have a fitted effect of over 60% in size
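Nrf2 activity is the BugLite luminescence, read 15 min after reagent at room temperature, following CellTiter-Fluor cytotoxicity readout (30 min, 37C). Compound titrations were applied for 18-24 h to 5000 A549 ARE_Fluc cells/well in 5% FBS OPTI-MEM.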
A549 tox = counter-screen for Nrf2 inhibitors: cytotoxicity in A549 cells; A549 ARE-Fluc cells, CellTiter-Fluor viability, 18-24 h; Potency, µM (top dose mostly 46 µM), for inactives: at the top dose activity change, negative = cytotoxicity, hits mostly inhibitors; actives 0.16% (n = 390,000); AID 504648; note: % is set by controls: 0 for no effect and ±100 for the full control effect
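A549 ARE-Fluc cells in 5% FBS OPTI-MEM, 5000 cells/well, rested 2 h then exposed to compounds in concentration-response for 18-24 h at 37 °C. Viability by CellTiter-Fluor fluorescence (Ex 405/Em 525) after 30 min; luciferase luminescence (BugLite, 15 min, RT) read afterwards.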
HepG2 viability = HepG2 cytotoxicity, counter-screen for TGF-b inhibitors | Potency, µM (doses to about 46.1 µM), without a hit: at the highest dose activity change, negative = cytotoxicity, most hits filed as cytotoxic | HepG2 CAGA-GFP viability, ATP luminescence, 18 h | actives 0.76% (n = 410,000) | AID 588856
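HepG2 CAGA-GFP cells (1000/well, DMEM with 1% FBS) received compound, then TGF-beta at 500 pg/mL final, and were incubated 18 hours at 37 degrees C. Viability was read by CellTiter-Glo luminescence. Media-only wells were set as complete cell-killing and DMSO as no toxicity.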
ATXN2 expr inh = inhibitors of ATXN2 expression | HEK-293 ATXN2-luciferase reporter, luminescence, 24 h | Potency, µM (titrated, usually from 57 µM), for inactives: at the highest dose activity change, negative = inhibition, hits mostly inhibitors | actives 0.72% (n = 360,000) | AID 1745845; note: % is set by controls: 0 for no effect and ±100 for the full control effect; nearly all actives have a fitted effect of over 55% in size
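ATXN2-luciferase reporter cells (luciferase flanked by upstream and downstream ATXN2 gene portions) were treated 24 h at 37 °C with compounds at up to 57 uM. SteadyGlo luminescence gave expression; GF-AFC fluorescence gave viability.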
TGFb inhibitor = blocks TGF-b signaling; HepG2 CAGA-GFP TGF-b/SMAD3 reporter, GFP fluorescence, 18 h; TGF-beta stimulated, 500 pg/mL final; Potency, µM (highest dose often 46.1 µM), for the others: top-dose activity, negative = inhibition, actives largely listed as inhibitors; actives 1.2% (n = 410,000); AID 588855; note: % is set by controls: 0 for no effect and ±100 for the full control effect; nearly all actives have a fitted effect of over 65% in size
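Inhibition was scored as loss of TGF-beta-induced (500 pg/mL final, 18 hours, 37 degrees C) GFP in HEPG2 cells carrying a CAGA-GFP reporter, in DMEM with 1% FBS. Well GFP was summed per cell; Activity was normalised to unstimulated and stimulated DMSO wells, then concentration-response fitting.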
S2 tox = cell viability loss in ATXN counter-screen; S2 cells (HEK-293 line with an ATXN2-luciferase reporter) viability, CellTiter-Fluor protease fluorescence, 24 h; Potency, µM (titrated, usually from 56.7 µM), most hits filed as cytotoxic; actives 0.49% (n = 400,000); AID 651635; note: nearly all actives have a fitted effect of over 40% in size
Starred values were filed as active, the others as inactive; i = inactive; ? = inconclusive; / = no result shown; ! = repeats disagree. Shown are actives, neighbours in structure and some others; about 3.8% of the full set was active somewhere. Calls come from the whole dose curve; as a rule, active = well fitted curve in the direction sought with a large enough effect; inconclusive = small, poorly fitted or top-dose-only effect, or another doubt; inactive = no such curve, though single readings can be large; an effect the other way counts as inactive or inconclusive. Potency is the fitted concentration of half-maximal effect.

SMILES	Nrf2 block	A549 tox	HepG2 viability	ATXN2 expr inh	TGFb inhibitor	S2 tox
CCOC(=O)C1CCCCN1Cc1nc(N2CCN(C(C)=O)CC2)c2ccccc2n1 (centres undefined)	/	/	/	/	/	i
O=C(c1cc(COc2ccc3ncccc3c2)on1)N1CCC[C@H]1CO	9.2µM*	-20%	-2%	11%	?	?
Oc1ccc(NC(=S)Nc2ccc(F)cc2)cc1	0%	0%	1%	/	3%	i
CC(C)c1ccc(NC2CCCN(C(=O)c3cccc4nccnc34)C2)cc1 (centres undefined)	-10%	4%	-25%	-10%	-2%	i
N=c1c2c(ccn1Cc1ccccc1)Oc1ccc3ccccc3c1C2c1ccccc1 (centres undefined)	5.2µM*	12µM*	/	/	/	/
CC(C)(C)OC(=O)C[C@H]1C/C=C\C[C@@H](CC(=O)N(CCO)Cc2ccccc2)C(=O)N[C@H](Cc2c[nH]c3ccccc23)COC1=O	13%	-6%	-1%	-23%	-28%	?
O=C(/C=C/c1ccccc1)NNC(=O)C1CC1	4%	-11%	-102%	8%	14µM*	i
CCOC(=O)C1=NNC2C(=O)N(Cc3ccccc3)C(=O)C12 (centres undefined)	-11%	2%	-11%	14%	-3%	i
O=C(CN1CCCc2ccccc21)N/N=C/c1ccccc1O	-24%	-2%	-32%	28µM*	?	i
COc1ccc(N(C)S(=O)(=O)c2cccc(C(=O)OCC(=O)c3c(N)n(C)c(=O)n(C)c3=O)c2)cc1	21µM*	-12%	-9%	?	?	?
CCOC(=O)c1ccc(N2C(=O)c3n[nH]c(-c4cccs4)c3C2c2ccc(OCC)cc2)cc1 (centres undefined)	?	-24%	-64%	?	1.6µM*	?
Cc1cc(C)cc(NC(=O)CN2C(=O)c3ccccc3Sc3ccc(C(=O)N4CCCC4)cc32)c1	/	-17%	-19%	2%	-16%	?
COc1cccc(C2=NC(C)(C)NC(c3ccccc3O)C2)c1 (centres undefined)	13%	1%	18µM*	29%	?	i
COc1cccc(-c2oc3ccc(C)cc3c(=O)c2O)c1	2%	-1%	-30%	?	8.9µM*	i
COCC(C)n1c(SCc2ccc(OC)c(F)c2)nc2ccccc2c1=O (centres undefined)	23µM*	5%	7%	-28%	?	i
C=CC[C@@H](CC(=O)N(CCO)Cc1ccccc1)C(=O)N[C@@H](C)COC(=O)[C@@H](CC=C)Cc1ccc(F)cc1	10%	1%	-15%	-13%	-22%	i
Cc1ccc(N=Nc2ccc(O)c3ncccc23)cc1	?	-20%	8%	13µM*	?	?
CCN(CC)C(=O)c1sc(NC(=O)C(C)Sc2nc(-c3ccccc3)cc(C(F)(F)F)n2)c(C(=O)OC)c1C (centres undefined)	?	-12%	-25%	/	0%	/
COc1ccc(-c2oc3c(c2C(=O)OCCO)C(OCCO)CCC3)cc1 (centres undefined)	/	/	/	-3%	/	i
CC1=CC(C)(C)N2C(=O)C(=Nc3ccc(O)cc3)c3cccc1c32	12%	?	-97%	?	13µM*	/
CCC(CC)c1nn2c(=O)cc(COc3ccc(NC(=O)c4ccccc4Cl)cc3)nc2s1	-2%	-6%	-21%	11%	-30%	i
CCOC(=O)N1C/C(=C\c2ccccc2)C(=O)/C(=C/c2ccccc2)C1	-4%	0%	-45%	/	2µM*	?
CC(C)C[C@@H](CN1CCCC1CN1C(=S)NC[C@@H]1Cc1ccc(O)cc1)N1C[C@H](Cc2ccccc2)N(CC2CCCCC2)C1=S (some centres undefined)	-6%	0%	-34%	-15%	?	?
COC(=O)[C@]1(C)CCC[C@@]2(C)C3CC[C@@]4(C)C[C@]3(CCC21)CC(=O)N4Cc1ccc(OC)cc1 (some centres undefined)	15µM*	-7%	-29%	?	?	?
O=C(Nc1ccncc1Cl)c1ccncc1	7%	0%	6%	-3%	-2%	i
SMILES	Nrf2 block	A549 tox	HepG2 viability	ATXN2 expr inh	TGFb inhibitor	S2 tox
Nn1cnnc1N/N=C/c1ccc(Cl)c([N+](=O)[O-])c1	-12%	-13%	11µM*	-18%	?	i
O=C(Nc1ccccc1C(=O)OCc1cc(=O)n2c3c(sc2n1)CCCC3)c1cccc(Cl)c1	/	-4%	4%	/	20%	/
Clc1cc(/C=N\NC2=NCCN2)cc(Cl)n1	2%	5%	-3%	-4%	3%	i
Cc1cc2c(cc1S(=O)(=O)N(CCO)Cc1ccccc1)OCC(=O)N2	/	2%	0%	/	-10%	/
Cc1ccc(-n2nc(C(=O)N(C)c3ccccc3Cl)c3c4ccccc4n(C)c3c2=O)cc1	3%	2%	-10%	-7%	-11%	i
C=CCn1c(SCC(=O)N2CCN(c3ccc(F)cc3)CC2)nnc1-c1ccco1	18µM*	-14%	-26%	?	-22%	?
C=CC[C@@H](CC(=O)N(CCO)Cc1ccccc1)C(=O)N[C@H](COC(=O)[C@@H](CC=C)CC(=O)OC(C)(C)C)C(C)(C)C	25%	?	-15%	?	-30%	28µM*
CCN(CC(=O)Nc1cccc(OC)c1)c1ncnc2sc(C)c(C)c12	21µM*	-6%	-2%	?	?	?
COc1ccc(CC(=O)Nc2nc(-c3ccc(OC)c(OC)c3)cs2)cc1OC	15µM*	?	-20%	22µM*	-14%	?
Cc1ccc(C(=O)Nc2cccnc2)cc1S(=O)(=O)N1CCCC1	?	0%	18%	11%	7%	i
COC(=O)c1c(NC(=O)CCCOc2ccc(C(C)(C)C)cc2)sc2c1C(C(=O)OC)CC2 (centres undefined)	?	-2%	-26%	/	-26%	/
COc1ccc(C(=O)/C=C/Sc2nc3ccccc3o2)cc1	8%	0%	18µM*	?	10µM*	/
N#Cc1ccc(Nc2nc(-c3ccccc3)c(C(=O)c3ccccc3)s2)cc1	/	/	11µM*	?	?	?
Cc1ccc(-c2nc(CN(C)Cc3cccc4cnccc34)c(C)o2)s1	23µM*	-2%	-34%	/	?	i
C=CCOCCN(C)C1=NS(=O)(=O)c2cc([N+](=O)[O-])ccc21	-19%	-8%	14µM*	-36%	?	i
